High-throughput results as filed in PubChem BioAssay.
Shown are actives, neighbours in structure and some others; about 2.4% of the full set was active somewhere.
D2 ag-1: agonists of human D2 dopamine receptor (beta-arrestin); P14416; DiscoveRx PathHunter D2 beta-arrestin, luminescence, 90 min; 100% = 57 uM dopamine signal; activation, % (concentration not given with the values); 360,000 compounds, 0.084% hits; AID 624465; in the data active means activation above about 40%; inconclusive means between about 15% and that limit
Target sequence (P14416 whole entry, looked up): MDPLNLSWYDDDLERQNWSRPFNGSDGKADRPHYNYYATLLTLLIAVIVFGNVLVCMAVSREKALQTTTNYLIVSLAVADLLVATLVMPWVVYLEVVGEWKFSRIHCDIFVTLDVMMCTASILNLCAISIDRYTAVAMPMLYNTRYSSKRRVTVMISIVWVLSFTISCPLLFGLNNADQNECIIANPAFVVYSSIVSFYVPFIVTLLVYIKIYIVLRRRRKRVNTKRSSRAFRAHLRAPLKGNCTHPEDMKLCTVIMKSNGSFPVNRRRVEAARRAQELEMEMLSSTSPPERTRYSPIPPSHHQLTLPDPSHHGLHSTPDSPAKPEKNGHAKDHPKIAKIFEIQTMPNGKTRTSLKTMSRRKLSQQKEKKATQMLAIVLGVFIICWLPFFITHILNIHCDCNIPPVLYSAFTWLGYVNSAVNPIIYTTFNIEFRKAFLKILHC
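DiscoveRx PathHunter D2 beta-arrestin cells (2,100/well) attached overnight, then compound-stimulated 90 min at 37 C in HBSS/10 mM HEPES/0.1% Tween-20 buffer; beta-galactosidase complementation read by luminescence after 1 h at ambient temperature. Dopamine 57 uM final (EC100) as control.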
D2 PAM-1: potentiates the human D2 dopamine receptor allosterically; P14416; DiscoveRx D2 beta-arrestin cells, luminescence, 90 min; 100% = 57 uM dopamine signal; potentiation, % (no concentration beside the values); 360,000 compounds, 0.23% hits; AID 624464; in the data active means potentiation above about 50%; inconclusive means mostly about 30% to 49%
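PathHunter beta-arrestin assay in DiscoveRx D2 cells. Compounds were added with an EC20 of dopamine (50 nM final) for 90 min at 37 deg C. Luminescence was read 1 h after detection reagent, with 57 uM dopamine as the EC100 control.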
D2 antagonist: antagonizes the human D2 dopamine receptor; P14416; HEK293 TREx D2 cells, calcium flux, dopamine EC80; inhibition, % at 10 µM; 340,000 compounds, 2% hits; AID 485344; in the data active means inhibition above about 30%; inactive means below that, where a call was filed
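Dopamine at EC80 is the agonist stimulus; test compounds precede it by 180 s. Calcium flux read kinetically in a force-coupled, inducible HEK293 T-REx D2 cell line.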
D2 ag-2: D2 dopamine receptor (human) agonism. P14416. HEK293 T-REx D2 cells, calcium flux agonist mode. activation, % at 2 µM. 340,000 compounds, 0.53% hits;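 active means activation over 3 SD above normal in the single-dose calcium agonist read, cut at about 30% in these data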
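Agonism scored from kinetic calcium signal (1 read/sec, 180 s) following compound pin transfer, after a 10 s baseline. Cells: HEK293 Trex line expressing inducible D2 receptor coupled to calcium, dye-loaded after overnight culture at 30 C.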
D2 PAM-2: positively modulates the human D2 dopamine receptor allosterically; AID 485347; P14416; 340,000 compounds, 0.34% hits; HEK293 T-REx D2, calcium flux, EC20 dopamine potentiation; potentiation, % at 10 µM;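 active means potentiation over 3 SD above the plate norm, cut at about 30% in these data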
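Potentiation of an EC20 dopamine calcium response is measured in a force-coupled, tetracycline-inducible Hek293 Trex D2 line. Compound-only kinetic reads over 180 s flag agonists before dopamine addition.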
Numbers stand for hits; – = inactive; ? = inconclusive; · = no result shown.

SMILES	D2 ag-1	D2 PAM-1	D2 antagonist	D2 ag-2	D2 PAM-2
CCOC(=O)c1ccc(NC2=CC(c3ccc(O)c(OCC)c3)N(c3ccc(C(=O)OCC)cc3)C2=O)cc1 (stereo not drawn)	·	·	·	–	–
O=C(C1CCN(S(=O)(=O)c2ccccc2)CC1)N1CCN(c2ccccc2F)CC1	–	–	32	–	–
CCOC(=O)c1ccc(NC(=O)CC2Nc3cc(C)c(C)cc3NC2=O)cc1 (stereo not drawn)	·	·	·	–	–
COc1cccc(C(=O)O/N=C(\N)c2ccc([N+](=O)[O-])cc2)c1	?	136	–	–	–
O=C(CNC(=O)c1cccs1)NCC(=O)OCc1ccc(F)cc1	–	–	–	–	35
COc1cccc(-c2ccc3nnc(SCC(=O)N4CCCC4)n3n2)c1	–	–	–	–	–
COc1ccc(CCNC(=O)COC(=O)C2CC2)cc1	–	–	31	–	–
CC(C)CN1CCC(=O)N([C@H](CSc2ccc(Br)cc2)Cc2ccccc2)CC1	–	–	36	–	–
COc1ccccc1N1CCN(C(=O)c2ccco2)CC1	–	–	·	·	·
Cc1ccc(S(=O)(=O)CCC(=O)OCC(=O)NNC(=O)c2ccc([N+](=O)[O-])cc2)cc1	–	–	–	–	–
Cn1cc(S(=O)(=O)N2CCCCC2)cc1C(=O)Nc1cccc(C#N)c1	·	·	·	–	·
COc1ccccc1NC(=O)Nc1nc(CC(=O)Nc2cccc(F)c2)cs1	–	–	–	–	–
CC1CCN(CC[C@H]2CCCN2S(=O)(=O)c2cccc(O)c2)CC1	–	–	34.3	–	–
CCN(C(=O)c1c(C)oc2ncn(CC(C)C)c(=O)c12)c1cccc(Cl)c1	·	·	·	–	–
O=C1CSc2ccc(C(=O)NCC(c3ccco3)N3CCCCC3)cc2N1 (stereo not drawn)	–	–	35.8	–	–
O=C1CSC(c2ccccc2)N1CC12CC3CC(CC(O)(C3)C1)C2 (stereo not drawn)	–	–	37	–	–
CCOC(=O)c1c(NC(=O)CC(C)C)sc(C(C)=O)c1C	–	–	–	–	37
CCOc1ccccc1NC(=O)Cn1cc(C(=O)c2ccc(Cl)cc2)c(=O)c2ccc(C)nc21	·	·	·	–	–
N#Cc1ccsc1NC(=O)CN1C(=O)NC2(CCCC2)C1=O	·	·	40	–	–
COc1cccc(CN(C(=O)c2oc3ccccc3c2C)C2CCS(=O)(=O)C2)c1 (stereo not drawn)	·	·	·	·	–
CC1CCN(CCOCCSc2ccc(Cl)cc2)CC1	–	–	44.9	–	–
COc1ccc(OCc2nnc(SCC(=O)Nc3cccc(Cl)c3)o2)cc1	–	–	43	–	–
COc1cccc(NS(=O)(=O)c2ccc3[nH]cc(C(=O)N(C)C4CCCCC4)c(=O)c3c2)c1	·	·	·	–	–
CCc1nc2ccccc2c(C(=O)OCc2nc3ccccc3c(=O)[nH]2)c1C	–	–	·	·	·
CCOc1ccc2oc(=O)cc(CN3CCN(c4ccc(Cl)cc4)CC3)c2c1	·	·	·	–	–
SMILES	D2 ag-1	D2 PAM-1	D2 antagonist	D2 ag-2	D2 PAM-2
CC(=O)c1cccc(NC(=O)c2ccc(NC(=O)CC3SC(N4CCCCC4)=NC3=O)cc2)c1 (stereo not drawn)	–	–	–	–	–
CN(C)CCCN1c2ccccc2Sc2ccc3ccccc3c21	–	–	·	·	·
COC(=O)Nc1nnc(/C=C/c2ccc(OC)cc2)s1	–	–	30.7	–	–
Cn1cc(CN2CCN(c3ccc(Cl)cn3)CC2)c(-c2ccccc2F)n1	–	–	–	–	–
CCCCCOc1ccc(Br)cc1/C(C)=N/NC1=NCCN1	–	–	–	–	–
C[C@H](CCC(=O)O)[C@H]1CC[C@H]2[C@@H]3CC[C@@H]4C[C@H](O)CC[C@]4(C)[C@H]3CC[C@]12C	–	–	–	–	–
CCC(C)NC(=O)c1nn(-c2ccc(C)cc2)nc1CO (stereo not drawn)	·	·	·	–	–
CCN1C(=O)C(CC(=O)Nc2ccc(OC)cc2)N(CCCN2CCN(c3ccc(F)cc3)CC2)C1=S (stereo not drawn)	–	–	57.4	–	·
Cc1ccc(NC(=O)/C=C/c2ccccc2)c(Br)c1	·	·	·	–	–
COc1ccc(-c2nc(C)c(CCNS(=O)(=O)c3cc(C)c(C)cc3C)s2)cc1	·	·	·	–	–
COCCCNC(=O)c1c(NC(=O)Cc2coc3cc(C)ccc23)sc2c1CCCC2	·	·	·	–	–
CC1=NN(c2cccc(F)c2)C(=O)/C1=C/c1ccc(N(C)C)cc1	–	–	31.6	–	–
O=c1c2ccccc2nc2n1CC/C2=C/N1CCN(c2cccc(C(F)(F)F)c2)CC1	–	–	48	–	–
COc1ccc(-c2cn3nc(N4CCCC(C(=O)NCc5ccccc5OC)C4)sc3n2)cc1 (stereo not drawn)	·	·	·	–	–
COCCCNC(=O)c1c(NC(=O)c2cc(=O)c3ccccc3o2)sc2c1CCCC2	·	·	·	–	–
COc1ccc(N(C(=O)c2snc(C(N)=O)c2N)C(C(=O)NCc2ccccc2)c2ccc(O)cc2)cc1 (stereo not drawn)	–	–	–	–	–
Cc1[nH]c2ccccc2c1CCNS(=O)(=O)c1ccc(S(N)(=O)=O)cc1	–	–	54.8	–	–
Clc1cccc2c1Sc1ccccc1CC2N1CCNCC1 (stereo not drawn)	–	–	66	–	–
c1ccc(CNc2cnccn2)cc1	–	–	–	–	41
C=CCn1c(-c2csc(-c3ccccc3)n2)n[nH]c1=S	–	–	–	–	48.4
O=C(O)CN1C(c2ccccc2O)Nc2ccc(Br)cc2C1c1ccccc1 (stereo not drawn)	–	–	–	–	–
Cc1cc(C)nc(SCc2cn3ccccc3n2)n1	–	–	38	–	–
CC(C)OC(=O)c1c2c(n3ccccc13)C(=O)c1ccccc1C2=O	?	–	–	69	–
CC1CCN(C(=O)CSc2nnc(-c3ccc(S(=O)(=O)N4CCOCC4)cc3)n2C)CC1	–	–	–	–	53.0
O=C(Cn1c2[n+](c3ccc(C(F)(F)F)cc31)CCCCC2)Nc1ccc(Br)cc1	–	–	56	–	–
SMILES	D2 ag-1	D2 PAM-1	D2 antagonist	D2 ag-2	D2 PAM-2
CCOC(=O)CCC(=O)c1c(C)oc2ccc(OC)cc12	–	–	–	–	30
CC1=C(C(=O)Nc2cccnc2)C(c2ccc(F)cc2)n2nc(SCc3ccccc3)nc2N1 (stereo not drawn)	·	·	·	–	–
CC12OC1C1(O)CCCC1=CC2=O (stereo not drawn)	·	·	–	–	–
Cc1c(Cl)cccc1NC(=O)c1ccc2nc(C(C)C)oc2c1	·	·	·	–	–
Cc1cccc(NC(=O)CCCN2C(=O)c3ccccc3C2=O)n1	–	–	34	–	–
CCN(CC)S(=O)(=O)c1nnc(NC(=O)c2ccc(Br)cc2)s1	·	·	·	–	–
O=C(NC1CC1)c1cc2c(s1)-c1ccccc1OC2	–	–	34	–	–
O=C(NCCN1CCN(c2ccccc2)CC1)Nc1cccc(Br)c1	–	–	–	–	–
Cc1cccc([N+](=O)[O-])c1NC(=O)COC(=O)C1CC2CCCC(C1)C2=O (stereo not drawn)	–	–	–	–	–
Cc1nc2scc(C)n2c(=O)c1S(=O)(=O)NCC1CCN(Cc2ccc(F)cc2)CC1	–	–	34	–	–
